# Smad3 FoxH1 inh: Smad3 (human) transcription factor binding inhibition | P84022 | TR-FRET Smad3/Dy647-FoxH1 peptide binding, europium anti-His | inhibition, % at 25 µM | 88,000 compounds, 0.29% hits;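 active = compounds that reduce the energy-transfer binding signal between the protein and its labelled peptide by more than half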;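 also: 0% = Smad3 plus labelled peptide maximal FRET and 100% = peptide-only background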
# ERb coact inh: ER-beta (human) coactivator binding inhibition; TR-FRET ER-beta LBD / SRC1-Cy5 peptide binding; receptor agonist-loaded with 1 µM estradiol; 86,000 compounds, 1.3% hits; Q92731; AID 633; inhibition, % at 25.6 µM;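 active = compounds whose percent inhibition of the receptor-coactivator binding signal exceeds about 50% in the single-dose screen, limit read from the data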;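 also: 0% = receptor plus peptide wells without compound and 100% = peptide-only wells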
# Target sequence (Q92731 whole entry, looked up, the tested form may be a part): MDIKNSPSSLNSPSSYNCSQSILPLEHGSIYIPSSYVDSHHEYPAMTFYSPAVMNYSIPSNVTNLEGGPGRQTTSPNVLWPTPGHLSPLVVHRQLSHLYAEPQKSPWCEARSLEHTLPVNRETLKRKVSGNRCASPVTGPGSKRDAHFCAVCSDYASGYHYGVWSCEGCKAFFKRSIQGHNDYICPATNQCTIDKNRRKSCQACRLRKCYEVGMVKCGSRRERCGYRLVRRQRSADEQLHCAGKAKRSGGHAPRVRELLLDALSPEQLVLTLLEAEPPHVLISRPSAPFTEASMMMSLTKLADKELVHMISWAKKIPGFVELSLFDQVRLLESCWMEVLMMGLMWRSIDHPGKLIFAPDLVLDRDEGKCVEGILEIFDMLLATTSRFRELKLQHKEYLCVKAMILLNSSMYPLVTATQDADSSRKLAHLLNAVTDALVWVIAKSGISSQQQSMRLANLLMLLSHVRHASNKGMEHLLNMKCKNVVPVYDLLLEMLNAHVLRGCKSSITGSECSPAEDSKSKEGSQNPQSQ
# MT1-MMP txn act: activates MT1-MMP transcription; activation factor at 10 µM; HT1080 MT1-MMP promoter luciferase reporter, luminescence, overnight; active compounds read high; 86,000 compounds, 0.16% hits;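 active = activation factor of at least 2 for MT1-MMP transcription at 10 µM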
# ERa SRC1 pot: ER-alpha (human) coactivator binding potentiation. P03372. TR-FRET ERalpha-LBD/SRC-Cy5 coactivator binding, 2 h; 100 = basal binding, no effect. coactivator binding (% of control), % at 25.6 µM. 86,000 compounds, 1.3% hits; in the data active = activity above about 200%;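 also: binding measured in presence of low estradiol as agonist stimulus; 0% = peptide alone without receptor and 100% = receptor with peptide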
# ERa SRC1 inh: ER-alpha (human) coactivator binding inhibition | P03372 | TR-FRET ER-alpha LBD / SRC-1 peptide, estradiol-bound | inhibition, % at 25.6 µM | 86,000 compounds, 1.7% hits | AID 629; in the data active = inhibition above about 50%;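 also: 0% = receptor plus peptide control and 100% = peptide only without receptor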
# Calb biofilm kill: kills Candida albicans biofilms. C. albicans biofilm + clotrimazole, Alamar Blue. inhibition, % at 6 µM. 85,000 compounds, 0.14% hits;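 active = inhibition above 20%; inactive = inhibition below 20%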;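 also: preformed 24 hr biofilms exposed to compound for 48 hr; 0% = biofilm without compound and 100% = blank killed by clotrimazole plus chlorhexidine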
# Starred values were filed as active, the others as inactive; / = not tested or not shown; [ ] = another dose, or the depositor's remark. The list is not random: actives were taken first. Their share in the collection is about 3.8%.
SMILES,Smad3 FoxH1 inh,ERb coact inh,MT1-MMP txn act,ERa SRC1 pot,ERa SRC1 inh,Calb biofilm kill
COc1ccc(-c2nc(N)ncc2Oc2ccccc2Br)c(O)c1,6,36,1.1,241*[fluorescence artefact?],24,8
Cc1ccc(C(=O)N2CCN(C3c4cccc5cccc(c45)C3NS(=O)(=O)c3ccccc3)CC2)cc1 (configuration not stated),22,-3,1.2,88,0,5
COc1cccc(NC(=O)Cc2nnc(SCC(=O)c3ccccc3)n2C)c1,-10,-4,1,103,-1,6
CCCCCn1c(=NC(C)=O)c(C#N)cc2c(=O)n3cccc(C)c3nc21,-3,25,1.3,83,30,7
Cc1ccc(C(=N)c2ccccc2Cc2cccc3ccccc23)c2ccccc12,46,/,/,/,/,/
C/C(N)=C(/C#N)C(=O)CSc1nnc(COc2ccccc2Cl)o1,14,59*,1.1,77,58*,3
Cc1cc(C(=O)COC(=O)CN(C)S(=O)(=O)c2ccc(Cl)cc2)c(C)n1Cc1cccs1,15,1,1,124,5,3
COc1ccc(-n2c(SCC(=O)Nc3sc4c(c3C#N)CCCC4)nnc2-c2ccccc2OC)cc1,2,-6,1.1,101,-2,10
O=S(=O)(N1CCCCC1)n1nnc2ccccc21,0,-5,1.3,89,-8,5
S=C(Nc1ccc(N2CCOCC2)cc1)Nc1ccc2nc(-c3ccco3)c(-c3ccco3)nc2c1,-17,89*[fluorescence artefact?],/,14,68*[fluorescence artefact?],0
COc1cc(OC)cc(C(C(=O)NC2CCCCC2)N(C(=O)c2ccno2)c2ccccc2)c1 (configuration not stated),13,-6,1.3,153,-7,10
COc1ccc(-c2nn(C)c(=O)c3ccccc23)cc1NC(=O)Cn1nc(C)c2ccccc2c1=O,-8,50*[fluorescence artefact?],1.1,287*[fluorescence artefact?],63*,5
CN1CCN(C(c2cccnc2)c2ccc3cccnc3c2O)CC1 (configuration not stated),8,60*[fluorescence artefact?],1.1,83,78*[fluorescence artefact?],12
CCOC(=O)c1sc(C)c2c1NC(c1ccc(N(C)C)cc1)NC2=O (configuration not stated),-3,12,1.2,216*[fluorescence artefact?],11,4
CN(C)c1ccc(NC(=O)CN2C(=O)CC(c3ccccc3)=Nc3ccccc32)cc1,5,66*[fluorescence artefact?],1.1,38,93*[fluorescence artefact?],3
COc1cc2c(cc1OC)CN(Cc1nc3ccsc3c(=O)[nH]1)CC2,9,49,1.2,59,53*[fluorescence artefact?],1
CCN(CC)C[C@@H](O)c1ccc2ccc3ccccc3c2c1,-11,/,/,/,/,/
O=C(OCC(=O)N1CCN(C(=O)c2ccco2)CC1)c1cc(-c2ccco2)nc2ccccc12,13,89*,1.1,29,92*[fluorescence artefact?],7
Cc1cc(NC(=O)c2ccc(Cl)cc2)no1,3,-6,1.2,118,-6,6
Cc1ccc2nc(N3CCN(S(=O)(=O)c4ccc(C)c(Cl)c4)CC3)c(C#N)cc2c1,-2,50*[fluorescence artefact?],1.2,244*[fluorescence artefact?],48,2
O=C(O)[C@H]1CCCN1Cc1cc2ccccc2c2ccccc12,0,/,/,/,/,/
Cc1cc(C(=O)CSc2nnc(-c3ccc(F)cc3)o2)c(C)n1CC1CCCO1 (configuration not stated),-38,15,1.2,229*[fluorescence artefact?],41,7
CC(=O)N1CCN=C1SCc1ccccc1,-4,4,1.1,263*[fluorescence artefact?],4,5
Cc1c(C(=O)OCC2CCCO2)[nH]c2c1C(=O)CC(c1ccco1)C2 (configuration not stated),-5,50*[fluorescence artefact?],0.7,65,54*,-3
COC(=O)c1cc2ccsc2n1CC(=O)Nc1ccc(N(C)C)cc1,7,28,0.9,32,55*,6
SMILES,Smad3 FoxH1 inh,ERb coact inh,MT1-MMP txn act,ERa SRC1 pot,ERa SRC1 inh,Calb biofilm kill
COc1ccc(C(=O)c2coc3ccc(O)c(CN4CCCC4)c23)cc1,11,-9,1.3,98,7,11
O=C(Nc1cnc2ccccn2c1=O)c1ccc(Cl)cc1,2,-2,1.6,118,-1,-5
CCCOc1ccc(-c2nnc(-c3cccs3)o2)cc1,-76,17,/,215*[fluorescence artefact?],15,7
Cc1cc(OCc2nc(N)nc(N)c2-c2ccc(Cl)c(Cl)c2)ccc1[N+](=O)[O-],56*,/,/,/,/,/
Cn1c(=O)c2c(nc(C(=N)SCC(=O)O)n2C)n(C)c1=O,10,/,/,/,/,/
CC(=O)c1cccc(NC(=O)CN2C(=O)NC3(CCCCCCC3)C2=O)c1,10,31,1,69,57*,0
O=C(NCCCN1CCCCCC1)C1CC(=O)N(CCc2ccccc2)C1 (configuration not stated),60*,22,1.1,966*[fluorescence artefact?],3,4
CCN(CC)c1ccc(NC(=O)c2cnn(CC)c2)cc1,-10,78*[fluorescence artefact?],1.4,38,38,12
Cc1cc(C)n(CCc2nc3c4ccccc4nc(SCc4ccc(C#N)cc4)n3n2)n1,-7,33,1.1,95,59*[fluorescence artefact?],4
COC(=O)[C@H]1C[C@@H]1[C@H](NC(=O)c1cc(C)nn1C)c1ccccc1,/,/,1.2,/,/,/
CCC(=Nc1ccc(N)cc1)C1=C(O)C(C(=O)OC)C(C)(C)CC1=O (configuration not stated),1,83*[fluorescence artefact?],1,123,3,3
O=C(O)C[C@H](Cc1ccccc1Cl)C(=O)O,0,/,/,/,/,/
COc1ccccc1N1CCN(Cc2cc(Br)c(O)c3ncccc23)CC1,7,29,0.7,86,50*[fluorescence artefact?],1
CCc1nnc(NC(=O)CSc2nc(-c3ccc(OC)cc3)ns2)s1,6,-9,1.2,145,-2,-3
CC(Cc1cccs1)NC(=O)Nc1ccc(Cl)c(Cl)c1 (configuration not stated),-5,-13,1.7,89,3,9
CCc1ccccc1NC(=O)/C(=C/c1ccco1)c1ccccc1,81*[fluorescence artefact?],-2,0.9,82,5,67*
Brc1cc(Br)c2nc(-c3cccs3)ccc2c1,9,-5,1.9,241*[fluorescence artefact?],0,4
COc1cc(NC(=O)c2cccs2)c(C(=O)OCC(=O)NC(=O)NC(C)(C)C)cc1OC,-12,75*,1.5,101,16,2
COc1ccc(C(=O)NCCCn2ccnc2)cc1,-4,-3,1.1,122,4,-2
O=C(CN1C(=O)NC2(CCCC2)C1=O)Nc1cccc(-c2nnc3n2CCCCC3)c1,2,5,1.1,106,-6,-2
S=c1[nH]nc(-c2cc(-c3ccco3)[nH]n2)n1-c1ccccc1Cl,1,50*,1.3,43,33,1
CCOc1ccc(N2C(=O)c3cccnc3C2Nc2ccc(Cl)cc2)cc1 (configuration not stated),0,2,1.1,107,6,6
COc1ccc(C(C)=O)cc1COC(=O)c1ccc(OCc2c(C)noc2C)cc1,-27,42,1.2,277*,55*[fluorescence artefact?],5
Cc1ccc(S(=O)(=O)Nc2ccccc2C(=O)c2ccc(C)c(C)c2)cc1,17,/,/,/,/,/
COC(=O)c1ccc(C(NC(=O)OCc2ccccc2)/C(C)=C/[C@@H](C)C(=O)N2CCN(C)CC2)cc1 (some centres not stated),/,/,1.1,/,/,/
O=C(Nc1ccc(N2CCOCC2)c(Cl)c1)c1ccc(Br)o1,-2,-3,1.3,97,-1,6
CCOC(=O)c1[nH]c(C)c(C(=O)N2CCN(C(=O)OCC)CC2)c1CC,5,-4,1.2,114,99*[fluorescence artefact?],6
C[C@@H]1Oc2ccc(C(=O)C[C@@H](C(=O)O)c3ccc4c(c3)OCO4)cc2O1,-5,/,/,/,/,/
CN1CCc2c(sc3c2C(=O)NC(c2ccco2)N3)C1 (configuration not stated),-2,9,1.1,91,-6,5

# Compound activity: PubChem, several laboratories
